Results: PubChem BioAssay (EPA / NIEHS)
Several values for one entry are separate records, joined by “and”; a condition that tells them apart may be missing. Equal entries are not always repeated. A structure can be active in one record and inactive in another. Activity calls are given as the source filed them. The calls were made as follows: active = hit-call score of the fitted dose curve at least 0.9, where 1 is the maximum; inactive = score below 0.9.

How the values were obtained:
[1] = read-out: Actin alpha 1 (ACTA1), ACTA1 (gene 58); assay: BSK_MyoF_ACTA1: BioMAP Diversity Plus: MyoF Assay for Actin alpha 1 (ACTA1) Biomarker Activity (AID 2284244); conditions: primary human lung fibroblasts
Protocol: (§1) BSK_MyoF is a cell-based, multiplexed-readout assay that uses lung fibroblasts, […], with measurements taken at 24 hours after chemical dosing in a microplate: 96-well plate.BSK_MyoF_ACTA1 is an assay component measured in the BSK_MyoF assay. It measures a-SMA antibody related to regulation of gene expression using ELISA technology.Data from the assay component BSK_MyoF_ACTA1 was analyzed at the endpoint, BSK_MyoF_ACTA1, in the positive analysis fitting direction relative to DMSO as the negative control and baseline of activity. Using a type of binding reporter, gain or loss-of-signal activity can be used to understand protein changes. […]
(§2) The levels of cell surface (or secreted, indicated by the prefix "s") biomarker endpoints were measured by ELISA. Overt cytotoxicity to cells in confluent adherent cultures (all systems other than the BT system) was assessed by measuring total protein levels using sulforhodamine B (SRB) staining in parallel cultures at the time of biomarker measurements, indicated as SRB endpoints. For proliferation assays for adherent cell types, individual cell types are cultured at sub-confluence and relative cell numbers quantified by SRB staining at time points optimized for each system (48 h: 3C and CASM3C systems; 72 h: BT and HDF3CGF systems; 96 h: SAg system). […] Plates were read after 6 h.

[2] = read-out: Interleukin 2 (IL2), IL2 (gene 3558); assay: BSK_BT_xIL2: BioMAP Diversity Plus: BT Assay for Interleukin 2 (IL2) Biomarker Activity (AID 2284245); conditions: primary human B cells with PBMC
How it was run: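 Secreted interleukin-2 from human B cell/PBMC co-cultures, measured 24 h post-dosing by Luminex multiplex immunoassay. Upward-direction curve fitting against DMSO baseline.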

[3] = read-out: Basic fibroblast growth factor (bFGF), FGF2 (gene 2247); assay: BSK_MyoF_bFGF: BioMAP Diversity Plus: MyoF Assay for Basic fibroblast growth factor (bFGF) Biomarker Activity (AID 2284246); conditions: primary human lung fibroblasts
How it was run: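 In this multiplexed cell system, lung fibroblasts (human primary) receive test chemical for 24 h before ELISA detection of bFGF; DMSO defines baseline and the analysis direction is positive.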

[4] = read-out: Collagen IV, COL4A1 (gene 1282); assay: BSK_MyoF_CollagenIV: BioMAP Diversity Plus: MyoF Assay for Collagen IV Biomarker Activity (AID 2284247); conditions: primary human lung fibroblasts
Protocol: as §1, with “plate.BSK_MyoF_CollagenIV” for “plate.BSK_MyoF_ACTA1”, “Collagen IV” for “a-SMA”, “BSK_MyoF_CollagenIV” for “BSK_MyoF_ACTA1”, “BSK_MyoF_CollagenIV,” for “BSK_MyoF_ACTA1,”
as §2

[5] = read-out: Monokine induced gamma interferon (MIG), CXCL9 (gene 4283); assay: BSK_KF3CT_MIG: BioMAP Diversity Plus: KF3CT Assay for Monokine induced gamma interferon (MIG) Biomarker Activity (AID 2284248); conditions: primary human keratinocytes with fibroblasts
How it was run: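 ELISA read-out of MIG after 24 h chemical exposure of human skin primary co-culture (keratinocytes, foreskin fibroblasts). Gain of signal relative to DMSO negative control was analysed.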

[6] = read-out: Vascular cell adhesion molecule 1 (VCAM1), VCAM1 (gene 7412); assay: BSK_BF4T_VCAM1: BioMAP Diversity Plus: BF4T Assay for Vascular cell adhesion molecule 1 (VCAM1) Biomarker Activity (AID 2284249); conditions: primary human bronchial epithelial cells with fibroblasts
Protocol: as §1, with “BSK_BF4T” for “BSK_MyoF”, “bronchial epithelial cells and dermal” for “lung”, “plate.BSK_BF4T_VCAM1” for “plate.BSK_MyoF_ACTA1”, “VCAM-1” for “a-SMA”, “BSK_BF4T_VCAM1” for “BSK_MyoF_ACTA1”, “BSK_BF4T_VCAM1,” for “BSK_MyoF_ACTA1,”
as §2

[7] = read-out: Collagen I, COL1A1 (gene 1277); assay: BSK_hDFCGF_CollagenI: BioMAP Diversity Plus: hDFCGF Assay for Collagen I Biomarker Activity (AID 2284250); conditions: primary human foreskin fibroblasts
How it was run: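 Cells were primary human foreskin fibroblasts treated for 24 h. Collagen I levels were then determined by ELISA and compared against DMSO controls.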

[8] = read-out: Interferon-inducible T-cell alpha chemoattractant (ITAC), CXCL11 (gene 6373); assay: BSK_hDFCGF_ITAC: BioMAP Diversity Plus: hDFCGF Assay for Interferon-inducible T-cell alpha chemoattractant (ITAC) Biomarker Activity (AID 2284251); conditions: primary human foreskin fibroblasts
Protocol: BSK_hDFCGF is a cell-based, multiplexed-readout assay that uses foreskin fibroblast, a human skin primary cell, with measurements taken at 24 hours after chemical dosing in a 96-well plate.BSK_hDFCGF_ITAC is an assay component measured in the BSK_hDFCGF assay. It measures I-TAC antibody related to regulation of gene expression using ELISA technology.Data from the assay component BSK_hDFCGF_ITAC was analyzed at the endpoint, BSK_hDFCGF_ITAC, in the positive analysis fitting direction relative to DMSO as the negative control and baseline of activity. Using a type of binding reporter, gain or loss-of-signal activity can be used to understand protein changes. […]
as §2

[9] = read-out: Plasminogen activator inhibitor-1 (PAI1), SERPINE1 (gene 5054); assay: BSK_KF3CT_PAI1: BioMAP Diversity Plus: KF3CT Assay for Plasminogen activator inhibitor-1 (PAI1) Biomarker Activity (AID 2284252); conditions: primary human keratinocytes with fibroblasts
How it was run: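 Signal is PAI-1 detected by ELISA in a human skin-derived keratinocyte/fibroblast co-culture, 24 h after dosing; DMSO served as negative control and baseline.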

[10] = read-out: Monocyte Chemoattractant Protein-1 (MCP1), CCL2 (gene 6347); assay: BSK_IMphg_MCP1: BioMAP Diversity Plus: IMphg Assay for Monocyte Chemoattractant Protein-1 (MCP1) Biomarker Activity (AID 2284253); conditions: primary human endothelial cells with macrophages
How it was run: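 Human venular endothelial cells co-cultured with macrophages; MCP-1 measured by ELISA 24 hours post-dose and fitted against DMSO. Cytotoxicity monitored by SRB total-protein staining in parallel cultures.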

Measured: AC50

CCNS(=O)(=O)C(F)(F)C(F)(F)C(F)(F)C(F)(F)C(F)(F)C(F)(F)C(F)(F)C(F)(F)F
inactive: [2] | [5]
active: [1] 21.5 µM and 30 µM | [3] 46.5 µM and 50.8 µM | [4] 54.7 µM and 7.29 µM | [5] 46 µM | [6] 15.4 µM and 14.3 µM | [7] 46.9 µM and 38.3 µM | [8] 24.8 µM and 27.5 µM | [9] 39.7 µM and 39.3 µM | [10] 41.4 µM and 36.9 µM
